From PubChem BioAssay AID651702 (NMMLSC, 2012)
Out of some 360,000 compounds screened, about 2,400 (0.67%) were called active. The full list was thinned out, with actives kept by preference. A number with no mark means an inactive call.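 Rule for the calls: active = inhibition above about 55% (limit read from the data); inconclusive = no clear call, values can overlap the other calls; inactive = the rest.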

Experiment: LAMP-1 surface exposure blockers, TALL-104 cells – cell-based, flow cytometry, MLPCN library, primary screen (AID 651702)
Conditions: TALL-104 LAMP-1 surface exposure, at 10 µM, active compounds read high, cells stimulated with thapsigargin and PMA

Structure (SMILES) | inhibition
COc1ccc(OC)c(CN2C(=O)CCC2(C)c2nnnn2Cc2ccccc2)c1 (stereo not given) | -8.5%
CCOc1ccc(Cl)cc1-c1cc(C(=O)NCc2cccs2)[nH]n1 | 66.5% (active)
Cc1cccc(C)c1NC(=O)CCS(=O)(=O)c1cccc2nsnc12 | -2.7%
Cc1coc2c(O)cc3c(c12)OC1(N2CCCCC2)C(=O)NCCCC31 (stereo not given) | 68.1% (active)
CCCC(=O)Nc1nc2ccc(NC(=O)c3c(F)c(F)c(OC)c(F)c3F)cc2s1 | 68.7% (active)
OC(COc1ccc(CN2CCSCC2)cc1)CN1CCCCC1 (stereo not given) | 19.9%
NC(=O)c1ccccc1N(Cc1ccccc1)S(=O)(=O)c1ccccc1 | 11.2%
CCN(CC)CCCC(C)n1c2nc(=O)[nH]c(=O)c-2nc2cc(Cl)ccc21 (stereo not given) | -0.7%
NS(=O)(=O)c1ccc(CCNC(=O)CCCn2c(SCC(=O)N3CCCC3)nc3ccsc3c2=O)cc1 | -2.5%
CN(C)C(CNC(=O)c1ccc(OCc2cn3ccccc3n2)cc1)c1ccco1 (stereo not given) | -4.3%
CCCCC(CC)CNCc1cccn1CCN1CCOCC1 (stereo not given) | 19.8%
Cc1ccc(C)c(S(=O)(=O)N2CCN(c3ncnc4sccc34)CC2)c1 | -10.6%
CCCNC(=O)C[C@@H]1CC[C@@H]2[C@H](COC[C@H](O)CN2C(=O)c2cc(Cl)cc(Cl)c2)O1 | -2.9%
COc1cccc(Nc2ncccc2C(=O)O)c1 | -1.7%
CCOC(=O)C1(CCOC)CCN(Cc2cc3ccccc3s2)CC1 | 0.4%
Cc1c(Cl)cccc1NC(=O)CCC(=O)N/N=C/c1ccco1 | 4.7%
COc1ccc(-c2[nH]ncc2CN(C)Cc2c(C)n[nH]c2C)c(OC)c1 | -1.2%
COc1cccc(NC(=O)CSc2nccn(-c3ccc4c(c3)OCCO4)c2=O)c1 | -0.2%
C=CCn1c(SCC(=O)Nc2ccc(NC(C)=O)cc2)nc2sc(C)c(C)c2c1=O | -3.1%
O=C(Nc1ccc(Br)cc1)c1cccc(NC(=O)C2C3CC4OC(=O)C2C4C3)c1 (stereo not given) | 11%
CC(O)CN(Cc1ccc(Cl)cc1)CC(C)O (stereo not given) | 0.5%
COc1ccc(CN(C)C(=O)c2cc(-c3ccc(C)cc3C)nc3ccccc23)c(OC)c1OC | 19.4%
COc1ccc(Oc2cn[nH]c2-c2ccc(OC)cc2O)cc1 | 60.1% (active)

Structure (SMILES) | inhibition
C=C(C)CNC(=S)Nc1ccc(S(=O)(=O)Nc2cnc3ccccc3n2)cc1 | 9.1%
CC(=O)c1cnc(SCC(=O)O)nc1C | -1%
CCOc1ccccc1Nc1nnc(SCC(=O)NCC2CCCO2)s1 (stereo not given) | -20.1%
CC(C(=O)NCC1CCCCC1)N(C)Cc1cccc(Cl)c1 (stereo not given) | 0.2%
COc1ccc(-c2cc(NC=O)c3ncc(-c4cc(OC)c(OC)c(OC)c4)n3c2)c(OC)c1 | 28.6%
CCn1c(-c2ccoc2C)n[nH]c1=S | 0.6%
Cc1cnc(C(=O)OCC(=O)NCCCc2ccccc2)cn1 | -0.1%
C#CCN1C(=O)C(O)(CC(=O)c2cc(OC)ccc2OC)c2ccccc21 (stereo not given) | -1.2%
CCCCC[C@H](C)N1C[C@@H](COCc2ccccc2)Oc2cc(N3CCC[C@@H]3CO)ccc2S1(=O)=O | 0.2%
COc1cc(NC(=O)c2ccccc2)c(OC)cc1NC(=O)Cc1ccccc1 | 0%
Cn1cnc(S(=O)(=O)Nc2ccc3c(c2)OCCO3)c1 | 5.9%
CCCCC[C@H](C)N1C[C@@H](COCc2ccccc2)Oc2cc(N3CC[C@@H](N(C)C)C3)ccc2S1(=O)=O | 56.2% (active)
COc1ccc(CC(N)c2csc(NC(=O)Cc3ccccc3)n2)cc1 (stereo not given) | -2.9%
COc1ccc(OC)c(NC(=O)CN(C)CCOc2ccc(Br)cc2)c1 | 93.7% (active)
CCCCCNC(=O)C(c1ccc(OC)cc1)n1c(=O)c(-c2ccccc2)nc2ccccc21 (stereo not given) | 5.5%
COc1ccc2c(c1)c(C(=O)N/N=C/c1cccs1)c(C)n2C | 0.8%
COCCCn1c(SCC(=O)Nc2oc(C)c3c(C)n[nH]c(=O)c23)nc2sc3c(c2c1=O)CCC3 | -0.6%
Cn1c(=O)c([N+](=O)[O-])c(Oc2ccccc2)c2ccccc21 | -0.7%
CCCCN(CCCC)CC(O)Cn1c2ccccc2c(=O)c2ccccc21 (stereo not given) | 11.9%
O=C(Cn1ncc2c3ccccc3n(Cc3ccccc3)c2c1=O)NCCCN1CCOCC1 | 0.7%
CCOc1ccc(OCCSc2nc3ccccc3n2CC(=O)O)cc1 | -4.7%
CC(C)Cn1c(N)c(C(=O)NCc2cccs2)c2nc3ccccc3nc21 | 59.6% (active)
COCCNC(=O)C(c1ccc(O)cc1)N(C(=O)CCC(=O)Nc1nccs1)c1ccc(C)cc1 (stereo not given) | -4.4%

Structure (SMILES) | inhibition
CC1(C2CC2)NC(=O)N(CC(=O)N2CCN(c3ccccc3F)CC2)C1=O (stereo not given) | 2%
CCc1ccc(Nc2n[n+](-c3ccccc3)c(-c3cccc(Cl)c3Cl)s2)cc1 | 5.9%
COc1ccc2sc(-c3ccc(N(C)C)cc3)c(-c3ccc4cc[nH]c4c3)c2c1 | 72% (active)
COc1ccc(-c2cc(NC=O)c3ncc(-c4ccccc4)n3c2)cc1OC | 81.8% (active)
COC(=O)C1=C(C)N(Cc2ccccc2)C(=NCCCOC(C)C)N[C@H]1c1ccccc1 | -2.7%
C[N+](C)(C)CCNC(=O)c1c[nH]c2ccccc12 | -7.5%
Nc1nc(SCc2ccc([N+](=O)[O-])cc2)c2ncn(C3OC(CO)C(O)C3O)c2n1 (stereo not given) | -2.7%
CS(=O)(=O)N(CC(O)Cn1c2ccccc2c2ccccc21)c1cccc2ccccc12 (stereo not given) | 86.5% (active)
COc1ccc(C2CC(c3cccs3)=NN2C(=O)CSc2nnc(N)s2)cc1OC (stereo not given) | -3.2%
Cc1ccc(-c2nnn(CC(=O)N(Cc3ccco3)C(C(=O)NC(C)(C)C)c3ccncc3)n2)o1 (stereo not given) | 3.8%
Cc1oc(-c2ccccc2Cl)[n+]([O-])c1C | 58.5% (active)
CCOC(=O)N1CCN(c2cc(C)c([N+](=O)[O-])cc2F)CC1 | -1%
CCNC(=O)COC(=O)CCNC(=O)c1cccc(C)c1 | -0.6%
Cc1cc(C)cc(NC(=S)NCCCN2CCOCC2)c1 | -0.8%
COCCNc1nc(Nc2ccccc2Cl)c2sc(-c3ccccc3)cc2n1 | 47.2%
O=C(NCC1CCCO1)C1CCN(C2CCN(C(=O)C3CCCCC3)CC2)CC1 (stereo not given) | 1.8%
COc1ccc(C2CC(c3cccs3)=NN2C(=O)COC(=O)c2cc3ccccc3cc2O)cc1OC (stereo not given) | -2.9%
N=c1c2c(-c3ccccc3)c(-c3ccccc3)oc2ncn1Cc1ccco1 | 59.7% (active)
O=C(Cc1ccc(-n2c(=O)[nH]c3ccccc3c2=O)cc1)N1CCN(c2cccc(Cl)c2)CC1 | -0.7%
CC(=O)C[C@@H](O)CC(=O)[C@H]1OC(=O)CCCCCCc2ccccc21 | 58.1% (active)
O=C(CNC(=O)N1CC(=O)Nc2ccccc21)Nc1ccc(Br)cc1F | 4.6%
Cc1ccc2[nH]c(=O)c(-c3nc4c(C)cccn4c3NCc3ccco3)cc2c1 | 19.3%
COc1ccc(S(=O)(=O)N(C)C)cc1NC(=O)COC(=O)c1n[nH]c2ccccc12 | -22.7%

Structure (SMILES) | inhibition
O=c1[nH]c(=S)[nH]c(O)c1/C=C1\C=Nc2ccccc21 | -1.2%
COc1ccc(C23NCCN2C(=O)c2ccccc23)cc1 (stereo not given) | 8.9%
O=S(=O)(Nc1ccc(O)c2ccccc12)c1ccc(OC(F)(F)F)cc1 | 60.2% (active)
Brc1ccccc1C1N=C(c2ccccc2)NO1 (stereo not given) | -3.5%
COCCNc1ncnc2c1ncn2[C@H]1CN(Cc2ccc(OC)cc2)C[C@@H](CO)O1 | 0.2%
CN1CCN(NC(=O)Nc2ccc(Br)cc2)CC1 | -2%
CC1CCN(C(=S)c2cccc([N+](=O)[O-])c2)CC1 | 0.5%
CCOC(=O)Cc1csc(NC(=O)CSc2nnc(-c3cccnc3)n2Cc2ccco2)n1 | 1%
COc1cccc(CNc2nc(NCc3cccs3)nc3ccsc23)c1 | 21%
COc1cccc(CNc2ncc(-c3ccccc3)n2C)c1 | 1%
Cc1nc2c(C(=O)NCc3ccc4c(c3)OCO4)c[nH]n2c(=O)c1Cc1ccccc1F | -2.7%
O=C(NCc1ccccc1)c1onc(CSc2nc3ccccc3[nH]2)c1C(=O)NCc1ccccc1 | -2.7%
Cn1sc(=O)c2cc(S(=O)(=O)NC3CC3)ccc21 | 100% (active)
COc1cc(/C=C2/C(=O)ON=C2C)ccc1OCc1ccccc1F | 60.6% (active)
Cc1cccc(C)c1NC(=O)COC(=O)c1ccccc1O | -9.6%
CC(C)(C)NC(=O)CN(Cc1cccs1)C(=O)CNS(=O)(=O)c1ccccc1 | -2.2%
O=C(O)C1CCN(c2ccc([N+](=O)[O-])cc2[N+](=O)[O-])CC1 | -1.4%
OC(COCC1COc2ccccc2O1)CN1CCN(c2ccc(F)cc2)CC1 (stereo not given) | -15.5%
Nc1c(C(=O)c2cccs2)sc2nsc(SCCN3CCCCC3)c12 | 94.6% (active)
Cc1cc2oc(=O)cc(CN(C)Cc3ccccc3)c2cc1Cl | -1.1%
Cc1nc2ccc(C(=O)N(C)CC3CCCN(CCc4ccc(Cl)cc4)C3)cc2[nH]1 (stereo not given) | 6.7%
